Test results from PubChem BioAssay.
The source made the active and inactive calls.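 How the source made its calls: active means z-score of at least 1.8 in each of two replicates, scored against plate mean and spread of sample wells; inactive means the rest.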

Experiment: galactose survival enhancers in mitochondrial complex I cybrids – cell-based, galactose medium, ATP luminescence, primary screen (AID 1645843);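 further: positive z means more ATP and so rescue of galactose-driven cybrid death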
Settings: complex I mutant cybrid cells, 72 h, active compounds read high

Row | SMILES | z-score
1 | Cc1nc(C(C)Nc2ncnc3sccc23)cs1 (centres undefined) | 0.845 (inactive)
2 | COc1ccc(-c2cccc(C(=O)c3nccn3C)c2)c(C)c1 | -0.555 (inactive)
3 | COc1ccc(-c2ncnc3sc(C)c(C)c23)c(OC)c1 | 0.66 (inactive)
4 | COC(C)(C)CCCC(C)CCN1CCC(n2cc(C(C)(C)N)nn2)CC1 (centres undefined) | -0.52 (inactive)
5 | Cc1cc2c(=O)n(Cc3nc4ccccc4[nH]3)cnc2s1 | -0.615 (inactive)
6 | Cc1cc(CN2CCC(Cc3ccc(F)cc3)CC2)n(C)n1 | 0.225 (inactive)
7 | CC(=O)c1c(C)nn(CC(=O)Nc2ccnn2C2CCCCC2)c1C | 0.2 (inactive)
8 | Cc1nsc(NC(=O)N2CCC(C(=O)N3CCCC3)CC2)n1 | -0.375 (inactive)
9 | O=c1c2cccc(F)c2ncn1CCC1CCCCN1C1CCCC1 (centres undefined) | -0.825 (inactive)
10 | O=C(Nc1ccc2nccnc2c1)c1csc(Cc2ccccc2)n1 | -1.07 (inactive)
11 | COc1ccc(C(=O)N2CCN(C(=O)c3cc(C)c(C)cc3C)CC2)cc1 | 0.125 (inactive)
12 | Cc1nsc(NC(=O)N2CCCC(C)(CO)C2)n1 (centres undefined) | -0.515 (inactive)
13 | O=C(NC(Cn1cccn1)c1ccccc1)c1ccc2nccnc2c1 (centres undefined) | 1.25 (inactive)
14 | O=C(CCn1cnnn1)N1CCc2[nH]nc(-c3ccc4c(c3)OCO4)c2C1 | 0.465 (inactive)
15 | CCC1(CC)CC1C(=O)N1CCC(n2cc(C(C)(C)O)nn2)CC1 (centres undefined) | -0.515 (inactive)
16 | Cc1ccsc1-c1cccc(C(=O)c2nccn2C)c1 | 0.225 (inactive)
17 | COc1cccc(CC(=O)NCc2ccc(Cl)s2)c1 | -0.145 (inactive)
18 | OC[C@H](Cc1ccccc1)NC1CCCCCC1 | -0.555 (inactive)
19 | CCc1c(C(=O)N2CCCN(C(C)=O)CC2)csc1C | -0.54 (inactive)
20 | COC(=O)c1ccc(N2CCC(c3ccccc3Cl)C2)nc1 (centres undefined) | 0.895 (inactive)

Row | SMILES | z-score
21 | O=C(C1CCCCCC1)N1CCC(n2cc(C3CC3)nn2)CC1 | -0.53 (inactive)
22 | O=C(O)C1(Oc2cccc(-c3cccc4ncccc34)c2)CCCC1 | -0.5 (inactive)
23 | O=C(C1CCCCCC1)N1CCC(n2cc(-c3ccccn3)nn2)CC1 | -0.545 (inactive)
24 | Cc1ccn2cc(C(=O)N(CC(C)C)CC(C)C)nc2c1 | -0.515 (inactive)
25 | CCCC(CCC)N[C@H](CO)Cc1ccccc1 | -0.345 (inactive)
26 | Cc1nn(C)cc1-c1ccnc(NCCc2nc(-c3ccccn3)no2)n1 | -0.82 (inactive)
27 | CC1Cc2cc(C(=O)N3CCC(n4cc(CCO)nn4)CC3)ccc2O1 (centres undefined) | 0.36 (inactive)
28 | Cc1nsc(NC(=O)N2CCCN(c3ccccc3)CC2)n1 | -0.19 (inactive)
29 | CC(C)Oc1cccc(C(=O)N2CCC(Cn3cc(C4CC4)nn3)CC2)c1 | -0.515 (inactive)
30 | CC(C)Oc1cccc(C(=O)N2CCC(n3cc(C(C)(C)O)nn3)CC2)c1 | -0.52 (inactive)
31 | COc1ccc2c(C(=O)N(C)CCc3ccccn3)cc(-c3cnn(C)c3)nc2c1 | -0.54 (inactive)
32 | O=C(Nc1cccc(N2CCCC2=O)c1)c1cc(C(F)(F)F)ccc1Cl | -0.405 (inactive)
33 | O=C(Cn1cc(-c2cncnc2)cn1)Nc1ccnn1Cc1ccco1 | 1.12 (inactive)
34 | Cn1ncc(NC(=O)Cn2ccc(-c3ccccc3C(F)(F)F)n2)n1 | 1.12 (inactive)
35 | Cc1ccc2c(C(=O)N3CCN(C)C(=O)C3C)cc(-c3cnn(C(C)C)c3)nc2c1 (centres undefined) | -0.56 (inactive)
36 | OC1(c2ccccc2)CCN(Cc2ccccc2Cl)C1 (centres undefined) | -1.11 (inactive)
37 | CC(C)c1nc(Cn2cnc3sc4c(c3c2=O)CCCC4)cs1 | 1.35 (inactive)
38 | CC(CCCC(C)(C)O)CCNCC1CCN(c2ccccc2)C1 (centres undefined) | -0.605 (inactive)
39 | c1cnn(-c2ccc(N3CCC(N4CCC4)CC3)cc2)c1 | -0.48 (inactive)
